Assay [1] is described as follows: anti-His antibody binders, primary screen, artefact control for SMM control protein annotation, biochemical, small-molecule microarray, 635 nm fluorescence (AID 1128).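 Further: score merges feature fluorescence with signal-to-noise for each printed compound spot.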 Particulars: anti-His Alexa647 antibody binding, higher = more signal.
The test system of assay [2] is Human papillomavirus type 1a E7 protein (residues 1-88). Put plainly: HPV1a E7 small-molecule binders, primary screen, biochemical, small-molecule microarray, residues 1-88, 635 nm (AID 1129). Particulars: small-molecule microarray binding, fluorescence 635 nm; higher = more signal.
Assay [3] deals with Focal adhesion kinase 1 (Homo sapiens) (UniProt Q05397). As to the kind of experiment: small-molecule microarray binders of FAK, primary screen, biochemical, 635/667 nm fluorescence, BSA, DTT (AID 1130).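 Further: composite of spot emission at 667 nm and signal to noise over triplicate slides.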 The note with it: PTK2 binding, 635 nm fluorescence, higher = more signal.
Assay [4] deals with Fibrinogen (Alexa647-labelled). Put plainly: fibrinogen binders on compound microarrays, profiling panel, artefact control for SMM control-protein annotation, biochemical, small-molecule microarray, 635/667 nm fluorescence (AID 1131).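 Further: z-score merges 667 nm fluorescence with per-spot signal-to-noise over triplicate slides.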 Particulars: fibrinogen-A647 binding fluorescence, higher = more signal.
In assay [5] the target is Follistatin (Homo sapiens) (UniProt P19883). As to the kind of experiment: follistatin binders on small-molecule microarrays, primary screen, biochemical, small-molecule microarray, 635/667 nm fluorescence (AID 1132). The note with it: FST binding, 635 nm fluorescence, higher = more signal.
Assay [6] has as its target Fibroblast growth factor 2 (Homo sapiens) (UniProt P09038). Put plainly: FGF2 binders on small-molecule microarrays, primary screen, biochemical, small-molecule microarray, 635/667 nm fluorescence (AID 1133). The note with it: small-molecule microarray binding, FGF2, fluorescence 635/667; higher = more signal.
Assay [7] in a line: mitochondrial membrane potential change in A549 cells, profiling panel, cell-based, JC-1 fluorescence, basal, 24 h, 100 nL (AID 1138).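 Further: A549 lung adenocarcinoma cells under basal conditions with no added stimulus; test concentration not given here.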 Particulars: higher = more signal.
Assay [8] relates to Lefty1. Put plainly: Lefty1 binders on small-molecule microarrays, primary screen, biochemical, small-molecule microarray, 635/667 nm fluorescence (AID 1139). Particulars: small-molecule microarray binding, fluorescence 635/667; higher = more signal.
The subject of assay [9] is wheat germ agglutinin (Triticum aestivum), Alexa647-labelled. Put plainly: wheat germ agglutinin binders on compound microarrays, profiling panel, artefact control for SMM control-protein annotation, biochemical, small-molecule microarray, 635/667 nm fluorescence (AID 1140).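 Further: score merges 667 nm feature emission with signal to noise over triplicate slides.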 Particulars: WGA-A647 binding, 635 nm fluorescence, higher = more signal.
Assay [10] deals with Luciferin 4-monooxygenase (Photinus pyralis) (UniProt P08659). Put plainly: firefly luciferase enzyme inhibitors, primary screen, biochemical, luminescence, purified enzyme, 2006 set (AID 1141).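 Further: cell-free assay with purified firefly luciferase at 100 ng per well in PBS; test concentration not given here.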 The note with it: SteadyGlo luminescence, 30 min, higher = more signal, called active from +8 up or from −8 down.

Molecules are shown by their SMILES. Activity calls are given as the source filed them.

Chain of Follistatin (Homo sapiens) (P19883 whole entry, looked up): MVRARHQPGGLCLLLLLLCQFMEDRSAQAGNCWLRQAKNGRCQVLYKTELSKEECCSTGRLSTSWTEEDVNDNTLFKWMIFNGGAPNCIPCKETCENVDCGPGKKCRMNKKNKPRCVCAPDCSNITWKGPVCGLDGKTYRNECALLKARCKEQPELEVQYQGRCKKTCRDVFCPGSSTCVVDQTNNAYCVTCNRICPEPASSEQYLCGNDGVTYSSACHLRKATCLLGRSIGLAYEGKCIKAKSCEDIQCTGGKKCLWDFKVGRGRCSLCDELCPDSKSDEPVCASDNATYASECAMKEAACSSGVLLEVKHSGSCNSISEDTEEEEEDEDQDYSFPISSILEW
Chain of Fibroblast growth factor 2 (Homo sapiens) (P09038 whole entry, looked up): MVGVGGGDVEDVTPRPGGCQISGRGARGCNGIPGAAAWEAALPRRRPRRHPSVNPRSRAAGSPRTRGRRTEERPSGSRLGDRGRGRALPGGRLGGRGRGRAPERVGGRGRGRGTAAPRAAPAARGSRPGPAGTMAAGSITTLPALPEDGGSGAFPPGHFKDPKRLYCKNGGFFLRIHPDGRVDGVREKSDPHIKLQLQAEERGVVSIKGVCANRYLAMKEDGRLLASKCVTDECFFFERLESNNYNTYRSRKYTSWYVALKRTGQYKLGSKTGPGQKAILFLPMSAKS
Chain of Focal adhesion kinase 1 (Homo sapiens) (Q05397 whole entry, looked up): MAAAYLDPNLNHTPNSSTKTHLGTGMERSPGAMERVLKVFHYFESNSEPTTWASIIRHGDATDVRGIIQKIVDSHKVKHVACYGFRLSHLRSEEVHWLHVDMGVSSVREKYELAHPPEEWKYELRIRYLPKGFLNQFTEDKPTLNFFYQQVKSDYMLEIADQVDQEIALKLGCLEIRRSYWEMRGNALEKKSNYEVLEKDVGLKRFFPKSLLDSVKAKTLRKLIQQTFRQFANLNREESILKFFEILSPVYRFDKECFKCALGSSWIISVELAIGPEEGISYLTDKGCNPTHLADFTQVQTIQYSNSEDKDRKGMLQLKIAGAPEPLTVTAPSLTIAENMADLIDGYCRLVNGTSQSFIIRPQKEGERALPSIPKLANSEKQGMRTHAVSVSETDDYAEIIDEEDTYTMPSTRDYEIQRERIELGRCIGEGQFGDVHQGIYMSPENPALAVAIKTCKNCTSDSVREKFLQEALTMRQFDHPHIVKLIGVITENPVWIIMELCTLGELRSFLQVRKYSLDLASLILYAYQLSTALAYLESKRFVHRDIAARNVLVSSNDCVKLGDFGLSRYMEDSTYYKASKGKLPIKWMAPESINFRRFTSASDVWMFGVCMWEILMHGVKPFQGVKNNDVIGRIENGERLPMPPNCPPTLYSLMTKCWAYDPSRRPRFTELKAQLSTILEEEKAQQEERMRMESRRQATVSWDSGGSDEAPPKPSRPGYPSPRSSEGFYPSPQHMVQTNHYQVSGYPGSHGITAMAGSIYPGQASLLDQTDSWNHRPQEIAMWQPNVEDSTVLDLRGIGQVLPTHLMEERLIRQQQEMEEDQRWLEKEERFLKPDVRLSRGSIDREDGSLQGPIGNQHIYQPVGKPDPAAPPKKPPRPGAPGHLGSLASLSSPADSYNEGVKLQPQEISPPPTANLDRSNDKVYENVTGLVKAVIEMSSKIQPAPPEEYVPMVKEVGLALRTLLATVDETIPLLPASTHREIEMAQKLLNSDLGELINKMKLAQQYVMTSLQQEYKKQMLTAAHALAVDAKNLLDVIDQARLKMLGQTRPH
Chain of Luciferin 4-monooxygenase (Photinus pyralis) (P08659 whole entry, looked up): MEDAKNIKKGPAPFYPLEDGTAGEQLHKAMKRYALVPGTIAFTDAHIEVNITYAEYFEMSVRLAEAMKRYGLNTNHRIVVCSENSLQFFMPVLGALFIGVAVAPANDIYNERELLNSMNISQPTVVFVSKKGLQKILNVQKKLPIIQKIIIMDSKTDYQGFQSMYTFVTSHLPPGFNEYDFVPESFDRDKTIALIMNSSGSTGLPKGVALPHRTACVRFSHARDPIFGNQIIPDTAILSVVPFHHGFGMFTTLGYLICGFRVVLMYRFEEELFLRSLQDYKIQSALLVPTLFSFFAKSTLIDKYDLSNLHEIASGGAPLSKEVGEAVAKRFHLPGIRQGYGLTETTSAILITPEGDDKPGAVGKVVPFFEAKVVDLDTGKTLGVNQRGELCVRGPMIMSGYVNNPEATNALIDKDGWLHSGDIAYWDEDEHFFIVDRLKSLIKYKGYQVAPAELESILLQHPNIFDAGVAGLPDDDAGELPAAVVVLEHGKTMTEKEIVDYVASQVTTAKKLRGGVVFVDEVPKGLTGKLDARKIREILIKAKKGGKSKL

Regarding `COc1cc2c(cc1OC)CN(C(=O)[C@H]1[C@@H]3C(=O)O[C@@H](c4ccccc4)[C@@H](c4ccccc4)N3[C@@H](c3ccc(OCCO)cc3)[C@]13C(=O)Nc1ccc(C#CC4(O)CCCCCC4)cc13)CC2`, the composite z-score is 1.91 in [1]; 1.21 in [2]; -0.109 in assay [3]; 0.819 in assay [4]; 1.46 in [5]; 1.38 in [6]. Moreover, the composite z-score in assay [8] worked out at 1.35; in assay [9], 1.18. Moreover, the z-score in assay [7] was -1.42; in assay [10], -1.15 (inactive).
As to `C=C(/C=C/CNS(=O)(=O)c1ccc(C)cc1)[C@H](O)[C@H]1CCCN1S(=O)(=O)c1ccccc1[N+](=O)[O-]`, the composite z-score in assay [1] was -0.394; in [2], 0.237; in [3], 0.0627; in assay [4] it was 0.53; in assay [5], 0.933; in [6] it was 0.891. The composite z-score in assay [8] turned out to be 0.887; in assay [9], 0.299. In addition, the z-score in assay [7] is 0.381; in [10] it was -0.83 (inactive).
Take `COCCCNC(=O)[C@]1(Cc2ccccc2CN=[N+]=[N-])N=C(c2ccc(OCCCO)cc2)O[C@@H]1c1ccccc1`: the composite z-score is 2.83 in [1]; 1.19 in [2]; 0.306 in [3]; 0.985 in [4]; 0.547 in [5]; -0.0864 in assay [6]. Moreover, the results for the composite z-score in [8] and in [9] were 0.0167 and 0.643, respectively. Also, the z-score was 1.06 in [7] and 0.505 (inactive) in assay [10].
`CC=CC(O)C1C=CC2C(=O)N(c3ccccc3)C(=O)C2N1Nc1ccc([N+](=O)[O-])cc1` (stereo not given): the composite z-score worked out at 1.58 in [1]; 0.644 in assay [2]; 0.427 in assay [3]; 0.752 in assay [4]; 0.495 in [5]; 0.194 in assay [6]. In addition, the composite z-score in assay [8] turned out to be 0.112; in assay [9], 0.645. The values for the z-score in assay [7] and in assay [10] were -0.645 and 1.28 (inactive), respectively.
Turning to `CC(C)(C)OC(=O)CC[C@@]1(C(=O)O)N=C(c2ccc(OCCCO)cc2)O[C@@H]1c1ccccc1`, the composite z-score is 1.52 in assay [1]; 0.716 in assay [2]; -0.219 in [3]; 0.506 in assay [4]; 0.0761 in assay [5]; -0.228 in [6]. For the same compound, the composite z-score was -0.643 in assay [8] and -0.0131 in assay [9]. The z-score in [7] is -0.161; in assay [10] it was 0.383 (inactive).
Consider `NC(=O)N1C(=O)C2C(C1=O)C1C=C(CCCO)C2C(c2cccs2)N1Cc1cc2c(cc1Br)OCO2` (stereo not given), for which the composite z-score in [1] was 2.23; in [2], -0.212; in [3], 1.67; in assay [4] it was 0.87; in assay [5] it was 0.192; in assay [6], -0.681. The composite z-score is 0.574 in assay [8] and 0.851 in assay [9]. The z-score in assay [7] is 0.707; in [10], -0.062 (inactive).
Regarding `CC=CC(O)C1C=CC2C(=O)N(c3ccccc3)C(=O)C2N1Nc1ccccc1` (stereo not given), the composite z-score in [1] was found to be 2.25; in assay [2], 1.25; in [3], 0.981; in assay [4], 0.915; in assay [5] it was 1.2; in assay [6], 0.915. Moreover, the composite z-score is 0.493 in assay [8] and 1.15 in [9]. Besides, the z-score in assay [7] is 0.714; in assay [10], -2.22 (inactive).
As to `C[n+]1ccc(CCCO)cc1`, the composite z-score was -0.278 in assay [1]; -1.41 in assay [2]; -0.526 in [3]; -1.48 in [4]; 1.37 in assay [5]; 1.44 in assay [6]. The composite z-score was 1.36 in assay [8] and -0.72 in [9]. The figures for the z-score in assay [7] and in [10] were -0.195 and 0.246 (inactive), respectively.

The values above are taken from PubChem BioAssay.
